Where “and” joins values, the source holds several entries; their conditions need not be identical. Equal entries are not always repeated. Records with an inconclusive call do not appear. Where a structure was tested more than once in an assay, its records may differ in their call. Calls of active or inactive are those of the source. Unless noted, the call rests on the fitted dose curve; in most records, active means well fitted curve in the direction sought with a large enough effect; inconclusive means small, poorly fitted or top-dose-only effect, or another doubt; inactive means no such curve, though single readings can be large; an effect the other way counts as inactive or inconclusive.

Assay [1] is described as follows: Cell Viability - BJ (AID 421; calls by dose curve;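 further: potency means the concentration at half of the fitted maximal effect; cells exposed to compound for 40 hours at 37 °C before readout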). The note with it: BJ fibroblast viability, qHTS. The essentials: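 Cytotoxicity in human BJ foreskin fibroblasts is scored as loss of cellular ATP after a 40-hour exposure, measured by luciferase luminescence. Controls are DMSO and 100 uM tamoxifen.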
On the technique in general: Quantitative high-throughput screening tests each substance at several concentrations.

Assay [2] is described as follows: Cell Viability - Jurkat (AID 426;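 active means dose-dependent loss of cell ATP signal giving a full or clear fitted curve, ranked by lower potency value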;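 further: potency means the concentration at half of the fitted maximal effect; cells exposed to compound for 40 hours at 37 °C before ATP read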). The conditions noted are these: qHTS. Put shortly: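 Cytotoxicity was scored as loss of cellular ATP, measured by luciferase-based luminescence, in Jurkat clone E6-1 cells after 40 h compound treatment; tamoxifen and doxorubicin served as positive controls.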
Assay [3] is described as follows: Cell Viability - Hek293 (AID 427;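 active means compounds whose dose-response curve shows a full or clear partial loss of cell viability, called from curve shape rather than a numeric limit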;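 further: potency means the concentration at half of the fitted maximal effect; cells exposed to compound for 40 hours at 37 °C before reading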). The note with it: qHTS. The essentials: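 qHTS, human embryonic kidney (adenovirus-transformed) cells; 40 hr cpd, 37 °C; CellTiter-Glo ATP luminescence. Norm: DMSO = 0, 100 uM tamoxifen = 100% inhibition. Hill-fit AC50.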
Assay [4] is described as follows: Cell Viability - HepG2 (AID 433; calls by dose curve; further: potency means the concentration at half of the fitted maximal effect). The conditions noted are these: qHTS. The essentials:
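Cytotoxicity is scored as loss of intracellular ATP in HepG2 cells exposed to compounds for 40 h. Concentration-response curves, normalized to DMSO and 100 uM tamoxifen, give AC50 values.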

The nature of assay [5]: Cell Viability - MRC5 (AID 434; calls by dose curve;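 further: potency means the concentration at half of the fitted maximal effect; cells exposed to compound for 40 hours at 37 °C; potency reflects cytotoxicity seen as loss of intracellular ATP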). The note with it: MRC5 lung fibroblast viability, qHTS. Put shortly:
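Decrease in intracellular ATP, quantified by luciferase light output, reflects compound toxicity toward MRC5 cells exposed for 40 hr in complete culture medium. Concentration-response curves, scaled between DMSO and 100 uM tamoxifen, gave AC50 values.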

The nature of assay [6]: Cell Viability - SK-N-SH (AID 435; calls by dose curve;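 further: potency means the concentration at half of the fitted maximal effect; compound exposure lasted 40 h at 37 °C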). The note with it: SK-N-SH neuroblastoma cell viability qHTS. Put shortly:
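Cells seeded at 1500 per well and incubated 5 hr at 37 °C. Compound added, then 40 hr at 37 °C. CellTiter-Glo added, 20 min at room temperature, luminescence read.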

The target of assay [7] is Mitogen-activated protein kinase 10 (Mus musculus) (UniProt Q61831). Kind of assay: JNK3 AlphaScreen Assay (AID 530; active means well fitted curve in either direction with a large enough effect, not every such curve was filed as active;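 further: kinase came from lysate of stimulated human HepG2 cells; on the % scale 0 is the no-effect control and ±100 the full control effect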). The note with it: JNK3 lysate, c-Jun phosphorylation; series mostly up to 57.1 µM. The essentials: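 Biotinylated GST-cJun(1-79) served as substrate for JNK3 in HepG2 lysates stimulated with IL-1beta and TNF-alpha. ATP was 10 uM final, pH 7.6. Ser73 phosphorylation was quantified by AlphaScreen (680 nm excitation).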
(In general: Alpha assays give light when donor and acceptor beads are brought close together.)

Assay [8] in a line: Cell Viability - NIH 3T3 (AID 541). Further: nearly all actives have a fitted effect of over 25% in size. Further: potency means the concentration at half of the fitted maximal effect.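 On activity change, negative = cytotoxicity: plate controls were DMSO alone for no effect and tamoxifen positive control for full effect.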 The note with it: NIH 3T3 cell viability, qHTS; activity change, negative = cytotoxicity: at 92.2 µM (top of the series). The essentials:
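In this cytotoxicity screen, acute toxicity is scored as an ATP drop measured by CellTiter-Glo in NIH 3T3 fibroblasts following a 40 hr, 37 °C incubation with compound.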

Assay [9] can be described thus: Cell Viability - H-4-II-E (AID 543). Further: on the % scale 0 is the no-effect control and ±100 the full control effect; nearly all actives have a fitted effect of over 35% in size. The conditions noted are these: H-4-II-E rat hepatoma viability; series mostly up to 92.2 µM. The essentials:
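AC50 from Hill-modelled qHTS concentration-response curves. H-4-II-E rat hepatoma cells in complete medium, 40 hr exposure at 37 °C, viability by CellTiter-Glo ATP luminescence.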

Assay [10] is described as follows: Cell Viability - Mesenchymal (AID 546).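 Further: cells exposed to compound for 40 hours before reading.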 The conditions noted are these: mesenchymal cells viability, qHTS; activity change, negative = cytotoxicity: at 91.7 µM (top of the series). The essentials: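 In this qHTS cytotoxicity format, glomerulus-derived human mesenchymal kidney cells received compound for 40 hr, then luciferase-based ATP quantitation. Concentration-response data were fitted with the Hill equation.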

Assay [11] can be described thus: Cellular Toxicity (caspase-3) HepG2 (AID 654).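 Further: cells exposed to compound for 16 hours before reading.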 The note with it: HepG2 caspase-3 activation, luminescence, 0% = DMSO only, 100% = tamoxifen; series mostly up to 92.2 µM. The essentials:
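Concentration-response AC50 values reflect caspase-3/7 induction in HepG2 cells after 16 hours of compound exposure, quantified by luminescence from liberated aminoluciferin and referenced to 100 uM tamoxifen as full stimulation.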

Assay [12] can be described thus: Cellular Toxicity (caspase-3) HUV-EC-C (AID 656). The note with it: HUV-EC-C cells, caspase-3 activation (apoptosis), vehicle = 0, 100 µM tamoxifen = 100%; series mostly up to 92.2 µM. The essentials: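 Read-out: luminescence proportional to caspase 3/7 activity, measured 20 min after adding Caspase-Glo 3/7 reagent. Cells (HUV-EC-C) had received compound for 16 hr at 37°C. Increases relative to DMSO and 100 uM tamoxifen gave concentration-response AC50 values.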

Assay [13] in a line: Cellular Toxicity (caspase-3) BJ (AID 658). The note with it: BJ fibroblasts, luminescence, normalized: DMSO 0%, staurosporine 100%; series mostly up to 91.7 µM. The essentials:
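Plated BJ cells (1000/well) rested 5 hr, received compound for 16 hr at 37 °C, then Caspase-Glo 3/7 reagent for 1 hr at room temperature before luminescence reading.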

A short description of assay [14]: Cellular Toxicity (caspase-3) MRC-5 (AID 659). The note with it: MRC-5 cells, luminescence, normalized: DMSO 0%, 10 µM staurosporine 100%; series mostly up to 91.7 µM. The essentials: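 Apoptosis readout in MRC-5 cells: luciferase light generated after caspase 3/7 cleaves a peptide-aminoluciferin substrate, measured post 16 hr compound incubation at 37 °C.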
Assay [15] in a line: Cellular Toxicity (caspase-3) Mesangial (AID 660).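 Further: cells exposed to compound for 16 h before the caspase read.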 The conditions noted are these: mesangial cells, normalized: DMSO 0%, 100 µM tamoxifen 100%; series mostly up to 91.7 µM. The essentials: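 AC50 values come from Hill-equation fits of caspase 3/7 activation, measured as Caspase-Glo luminescence in human glomerular mesangial cells exposed to compound for 16 h at 37 °C; 100% set by 100 uM tamoxifen.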

Assay [16] can be described thus: Cellular Toxicity (caspase-3) Hek293 (AID 664).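 Further: cells exposed to compound for 16 h at 37 °C before readout.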 The conditions noted are these: HEK293 caspase-3 activation, DMSO = 0%, 100 µM tamoxifen = 100%; series mostly up to 92.2 µM. The essentials: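 Apoptosis readout: Caspase-Glo 3/7 signal in human HEK293 cells following 16-hour compound incubation. Responses scaled between DMSO baseline and 100 uM tamoxifen.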
A short description of assay [17]: Cellular Toxicity (caspase-3) Renal Proximal Tubule (AID 667).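 Further: cells exposed to compound for 16 hours at 37 °C before detection.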 The note with it: renal proximal tubule cells, primary cells freshly taken from rat, solvent-only wells 0%, staurosporine 100%; series mostly up to 91.7 µM. The essentials:
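In qHTS format, rat primary proximal tubule cells seeded at 1000 per well are exposed to compounds for 16 hours at 37 °C. An increase in Caspase-Glo 3/7 luminescence indicates caspase activation.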

The nature of assay [18]: qHTS Assay for Identification of Small Molecule Inducers of Hypoxia Response (AID 2120; active means well fitted curve in the direction sought with a large enough effect in the signal ratio, with a control signal flat, not every such curve was filed as active; the % refers to the signal ratio; further: 0% is about no effect). The note with it: hypoxia response reporter cells, beta-lactamase ratio readout; series mostly up to 104 µM. Put shortly:
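HRE-bla ME-180, 2500 cells/well, 0.5% dialyzed FBS medium; cpd titration, 17 h 37 degrees C; CCF4 2.5 h RT; Ex 405, Em 460/530 ratio -> %Activity, AC50.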

Assay [19] can be described thus: qHTS assay for small molecule antagonists of retinoid X receptor alpha signaling (AID 588546).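 Further: cells stimulated with 9-cis-retinoic acid as agonist; on the % scale 0 is the no-effect control and ±100 the full control effect.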 The conditions noted are these: HEK293T RXRa-UAS-bla, beta-lactamase ratio, antagonist mode; measured here: W530 green channel, cytotoxicity proxy. The essentials: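 Beta-lactamase reporter inhibition, read as CCF4 fluorescence ratio (ex 405, em 460/530 nm) after 2 h at RT. HEK293T UAS-bla cells, 2500/well, were stimulated with 9-cis-RA at 500 or 100 nM final alongside test compound for 18 h at 37 C.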

The target in assay [20] is Peroxisome proliferator-activated receptor alpha (Homo sapiens) (UniProt Q07869). Kind of assay: qHTS assay for small molecule agonists of the peroxisome proliferator-activated receptor alpha (PPARalpha) signaling pathway (AID 651778). Further: % of control where 0% means no effect. The conditions noted are these: PathHunter PPARalpha complementation, chemiluminescence, 6 h; max response: stronger effect = higher value. Put shortly: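 Cells plated at 2,000/well and held overnight at 37 C, 5% CO2, then compound added by pin tool for 6 hr; after PathHunter detection reagent and 60 min at room temperature, chemiluminescence from enzyme complementation was read.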
Sequence of Peroxisome proliferator-activated receptor alpha (Homo sapiens) (Q07869 whole entry, looked up): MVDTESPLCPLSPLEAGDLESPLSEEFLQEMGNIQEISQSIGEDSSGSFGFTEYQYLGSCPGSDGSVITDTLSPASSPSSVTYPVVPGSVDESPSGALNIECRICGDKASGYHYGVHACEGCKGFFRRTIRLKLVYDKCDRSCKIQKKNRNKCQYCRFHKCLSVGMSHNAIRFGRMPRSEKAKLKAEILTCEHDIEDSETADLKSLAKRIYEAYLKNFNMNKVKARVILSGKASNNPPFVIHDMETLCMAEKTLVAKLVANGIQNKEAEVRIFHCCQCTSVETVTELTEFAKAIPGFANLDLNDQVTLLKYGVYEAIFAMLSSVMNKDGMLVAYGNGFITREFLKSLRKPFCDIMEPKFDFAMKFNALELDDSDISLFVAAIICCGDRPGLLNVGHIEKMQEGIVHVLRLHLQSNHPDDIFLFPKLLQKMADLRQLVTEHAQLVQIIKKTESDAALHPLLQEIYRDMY

Turning to `Clc1cc(Cl)c(Cl)cc1Cl`, the Potency in [1], in assay [2], in assay [3], in assay [4], in assay [5] and in assay [6] was > 92 µM (inactive) each time. Besides, the Potency result in [7], in assay [8] and in assay [9] was “inactive” throughout. Further, the activity change, negative = cytotoxicity in assay [10] is 9.51% (inactive). In addition, the result in assay [11], in assay [12], in assay [13], in assay [14], in assay [15] and in assay [16] was inactive. Besides, the compound was called inactive in assay [17] and in [18]. Besides, the max response is -13.2% and -12.3% in [19]; -0.154% (inactive) and -0.267% (inactive) in assay [20].

For the compound `C1OCOCO1`, the Potency in assay [1], in assay [2], in assay [3], in assay [4], in [5] and in assay [6] was > 92 µM (inactive) in each case. The Potency entry in assay [7], in assay [8] and in assay [9] was “inactive” each time. The activity change, negative = cytotoxicity in assay [10] is -5.36% (inactive). The compound was called inactive in assay [11], in assay [12], in assay [13], in [14], in [15] and in assay [16]. The call in [17] and in assay [18] was inactive. For the same compound, the max response in [19] is -18.1%; in assay [20], -0.344% (inactive).

Turning to `COc1cccc(-c2ccc3ncnc(NCc4ccc(OC)cc4OC)c3c2)c1`, the Potency entry in assay [7] was “inactive”.

For `CCC(C)c1ccccc1O` (stereo unspecified), the Potency in assay [1], in assay [2], in assay [3], in [4], in [5] and in [6] was > 92 µM (inactive) throughout. Further, the Potency entry in assay [7], in [8] and in [9] was “inactive” each time. In addition, in assay [10], the activity change, negative = cytotoxicity is 1.63% (inactive) and 2.6% (inactive). In addition, the compound was classed as inactive in [11], in [12], in assay [13], in [14], in assay [15] and in assay [16]. The outcome in assay [17] and in [18] was inactive. The max response in assay [19] was -6.22% and -6.2% and -6.14%; in [20], 4.33% (inactive) and -1.41% (inactive) and -1.75% (inactive).

Consider `CCCCC(CC)CN` (stereo unspecified), for which the Potency in assay [1], in assay [2], in assay [3], in assay [4], in assay [5] and in assay [6] was > 92 µM (inactive) each time. Moreover, the Potency in assay [8] is 12.6 µM (active) and inactive. For the same compound, the Potency entry in assay [9] was “inactive”. For the same compound, in assay [10], the activity change, negative = cytotoxicity is -2.68% (inactive) and 2.84% (inactive). Besides, the result in [11], in assay [12], in assay [13], in [14], in assay [15] and in [16] was inactive. Moreover, the outcome in assay [17] and in assay [18] was inactive. Moreover, the max response in assay [19] is -4.73% and -4.29%; in assay [20] it was -4.52% (inactive) and -4.66% (inactive).

Take `CN1CCN(c2nc(-c3cccnc3)nc3ccccc23)CC1`: in [7], the Potency entry was “inactive”.

The values are drawn from PubChem BioAssay (NCATS).
